# USP1-UAF1 inh = USP1/UAF1 (human) deubiquitinase inhibition. 0.23% of 390,000 active. O94782. Potency, µM (titrated, usually from 57.1 µM), for inactives: at the highest dose activity change, negative = inhibition, most hits filed as inhibitors. recombinant USP1/UAF1, Ub-Rhodamine cleavage fluorescence; also: potency is read from the fitted curve at half-maximal effect; % is scaled to controls: 0 for no effect and ±100 for the full control effect; nearly all actives have a fitted effect of over 60% in size
#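 USP1/UAF1 complex at 1 nM was preincubated with compound for 15 min at room temperature, then Ub-Rho substrate (150nM final) was added. Fluorescence (480/540 nm) was read kinetically, 6 reads every 60 seconds.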
# WRN helicase inh-1 = inhibitors of human WRN helicase; Q14191; WRN helicase unwinding, fluorescent forked duplex, kinetic; 0.46% of 360,000 active; Potency, µM (doses to about 114 µM), without a hit: at the highest dose activity change, negative = inhibition, actives largely listed as inhibitors; also: potency is read from the fitted curve at half-maximal effect; % is scaled to controls: 0 for no effect and ±100 for the full control effect; nearly all actives have a fitted effect of over 55% in size
#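 WRN at 20 nM final was preincubated with compound for 15 min at room temperature; reaction started with 100 nM forked duplex oligonucleotide carrying fluorophore and quencher plus 2 mM ATP (final). Unwinding followed kinetically by red fluorescence (ex 525/em 598 nm).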
# PLK1 PBD inh = PLK1 (human) polo-box domain binding inhibition; Plk1 PBD binding of FITC phosphopeptide, fluorescence polarization; Potency, µM, without a hit: max response, negative = inhibition, hits mostly inhibitors; 2.8% of 360,000 active; P53350; AID 720504; also: potency is read from the fitted curve at half-maximal effect; series mostly up to about 57 µM; % is scaled to controls: 0 for no effect and ±100 for the full control effect; nearly all actives have a fitted effect of over 65% in size
# USP2a block = blocks human ubiquitin-specific protease USP2a; O75604; USP2 core, Ub-CHOP2 coupled fluorogenic reporter, 485/531; Potency, µM (doses to about 38.3 µM), for the others: at the top dose activity change, negative = inhibition, most hits filed as inhibitors; 0.01% of 330,000 active; AID 463254;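 also: potency is read from the fitted curve at half-maximal effect; plate controls were DMSO wells for no effect and full inhibition by NEM control for full effect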
#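 USP2 core (10nM final) preincubated 30min RT with compound in 20mM Tris-HCl pH 8.0, 2mM CaCl2, 2mM beta-mercaptoethanol, 0.05% CHAPS; 25nM Ub-CHOP2 plus 25nM reporter substrate added, fluorescence (Ex485/Em531) read after 60min.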
# PI5P4K alpha inh = inhibitors of human PI5P4K alpha; P48426; PI5P4Kalpha enzyme, ADP-Glo luminescence, 60 min; hits give low values; max response, %; 1.2% of 330,000 active; active = max response of -50% or lower; inconclusive = between -30% and -50%; inactive = -30% or higher; also: value at the top dose of about 77 µM; % is scaled to controls: 0 for no effect and ±100 for the full control effect
# Target sequence (P48426 whole entry, looked up): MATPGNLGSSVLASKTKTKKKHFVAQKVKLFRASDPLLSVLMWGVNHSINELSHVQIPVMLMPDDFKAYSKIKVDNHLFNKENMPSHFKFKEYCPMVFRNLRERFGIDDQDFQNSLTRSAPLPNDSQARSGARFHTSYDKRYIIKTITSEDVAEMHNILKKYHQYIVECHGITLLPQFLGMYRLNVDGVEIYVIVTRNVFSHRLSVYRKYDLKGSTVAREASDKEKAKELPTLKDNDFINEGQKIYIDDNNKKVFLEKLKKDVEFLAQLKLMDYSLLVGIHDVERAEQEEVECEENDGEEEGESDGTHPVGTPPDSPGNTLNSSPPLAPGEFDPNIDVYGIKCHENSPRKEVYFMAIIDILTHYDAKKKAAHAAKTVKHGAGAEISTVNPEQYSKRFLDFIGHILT
#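 Human PI5P4Kalpha with substrate in 0.038 M HEPES pH 7.4, 0.28 mM EGTA, 0.1% CHAPS, 5% DMSO; reaction started with 5 microM ATP (final), 60 min at room temperature. ADP formed read by ADP-Glo luminescence.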
# WRN helicase inh-2 = confirmation of human WRN helicase inhibitors; shares compounds with WRN helicase inh-1; WRN helicase DNA unwinding, fluorescence kinetic; Potency, µM (top dose mostly 57.1 µM), for the others: at the top dose activity, negative = inhibition, most hits filed as inhibitors; 63% of 610 active; AID 720497; also: potency is read from the fitted curve at half-maximal effect; nearly all actives have a fitted effect of over 65% in size
# TO DNA binding = counter-screen for WRN helicase inhibitors: DNA binding | 10% of 610 active | Potency, µM (series often up to 57.1 µM), for the others: at the highest dose activity change, negative = inhibition, hits mostly inhibitors | thiazole orange DNA binding displacement, fluorescence | shares compounds with WRN helicase inh-1;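 also: drop in dye fluorescence marks compound binding to DNA; potency is read from the fitted curve at half-maximal effect; % is scaled to controls: 0 for no effect and ±100 for the full control effect; nearly all actives have a fitted effect of over 60% in size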
# BLM counter = blocks human BLM helicase in WRN counterscreen; 60% of 610 active; Recombinant BLM helicase DNA unwinding, red fluorescence; shares compounds with WRN helicase inh-1; Potency, µM (highest dose often 57.1 µM), for the others: top-dose activity change, negative = inhibition, most hits filed as inhibitors; also: potency is read from the fitted curve at half-maximal effect; nearly all actives have a fitted effect of over 60% in size
# Starred values were filed as active, the others as inactive; i = inactive; ? = inconclusive; / = not tested or not shown; ! = a repeat was not active; [ ] = dose if it differs, or a comment. An excerpt weighted towards active compounds, which were near 3.3% of everything screened. Unless noted, calls follow the shape of the dose curve; as a rule, active = well fitted curve in the direction sought with a large enough effect; inconclusive = small, poorly fitted or top-dose-only effect, or another doubt; inactive = no such curve, though single readings can be large; an effect the other way counts as inactive or inconclusive.
SMILES,USP1-UAF1 inh,WRN helicase inh-1,PLK1 PBD inh,USP2a block,PI5P4K alpha inh,WRN helicase inh-2,TO DNA binding,BLM counter
COc1ccc(C(=O)Nc2nc(-c3ccc([N+](=O)[O-])cc3)c(-c3ccc(OC)cc3)s2)cc1,?,?,6%,9%,7,-11%,5%,-11%
CCOC(=O)CC(NC(=O)CCc1c(C)nc2cc(-c3ccccc3)nn2c1C)c1ccc(C)cc1 (stereo unspecified),-27%,/,/,/,/,/,/,/
Cc1ccc(-c2nc3sc(CCNS(=O)(=O)c4cc(F)ccc4F)c(C)n3n2)cc1,-14%,/,/,/,/,/,/,/
O=C1ON=C(c2ccc(Cl)cc2)/C1=C/c1ccc(O)cc1,-18%,9.5µM*,0.47µM*,-3%,?,22µM*,-3%,?
CC(C)C(=O)N(c1ccc2oc(=O)sc2c1)S(=O)(=O)c1ccccc1,5%,-4%,-11%,4%,/,/,/,/
COc1ccc(NC(=O)C(c2ccc(C)cc2)N(C)C(=O)/C=C\c2ccc3c(c2)OCO3)cc1 (stereo unspecified),11%,/,/,/,/,/,/,/
CCC(Oc1ccccc1)C(=O)Nc1ccc(S(=O)(=O)Nc2cnc3ccccc3n2)cc1 (stereo unspecified),-11%,0%,-11%,4%,-5,/,/,/
Cc1nnc(SCC(=O)NCc2ccco2)[nH]c1=O,-17%,-24%[57.1 µM],-12%,3%,/,/,/,/
COc1ccc(C2CC(=O)Nc3c2c(=O)[nH]c2nc4ccccc4n32)cc1 (stereo unspecified),-25%,/,/,/,/,/,/,/
CCc1ccc(-c2nc(CN3CCCC(C(=O)N4CCN(c5cc(Cl)ccc5C)CC4)C3)c(C)o2)cc1 (stereo unspecified),-19%,/,/,/,/,/,/,/
CCCN1C(=O)/C(=C2/C=Cc3ccccc3N2CC)SC1=S,-6%,-2%,6%,-2%,-3,/,/,/
Cc1cc(Cl)c(OCCOCCN2CCCCC2)c(Br)c1,-3%,?,-11%,3%,-11,-2%,-2%,-15%
CCN1CCN(Cc2ccc(NC(=O)c3ccc(C)c(NC(=O)C(=O)c4c[nH]c5ccccc45)c3)cc2C(F)(F)F)CC1,-30%,-2%,-9%,-21%,-77*!,/,/,/
CCOc1ccc(NC(=O)CSc2nccn2C2CCCC2)cc1,-31%,/,/,/,/,/,/,/
N#Cc1c(C(=O)c2cccs2)no[n+]1[O-],/,/,/,/,/,22µM*,-8%,24µM*
CC[n+]1c(/C=C/C=C/N(C(C)=O)c2ccccc2)sc2cc(OC)ccc21,28µM*,?,69%,29%,-54*,24µM*,426%,22µM*
COc1ccc(OC)c(C2C(C(=O)N3CCCCC3)=C(C)Nc3nc4ccccc4n32)c1 (stereo unspecified),-3%,/,/,/,/,/,/,/
COc1cccc(C(C)=NNc2ccc([N+](=O)[O-])cc2[N+](=O)[O-])c1OC,-8%,-5%,-1%,/,0,/,/,/
O=C(/C=C/c1ccc(O)cc1)c1ccccc1,-20%,6%,0%,1%,-8,/,/,/
O=C1NC2c3c(Cl)sc(Cl)c3C(=O)C2O1 (stereo unspecified),4%,2.4µM*,15µM*,/,?,15µM*,-18%,1.4µM*
O=c1c2cccnc2n(Cc2ccccc2F)c(=O)n1Cc1ccccc1Cl,-24%,/,/,/,/,/,/,/
O=C(CCSc1ccccn1)c1ccccc1,-11%,-14%,?,3%,-1,/,/,/
CCCC(=O)Nc1cc(-c2nc3cccnc3s2)ccc1C,0%,/,/,/,/,/,/,/
COc1cc(/C=C2/C(=O)NN(c3cccc(C)c3)C2=O)ccc1OC(=O)c1ccco1,?,45µM*,3µM*,-1%,-19,?,-14%,?
CCCC(C)NC(=O)c1cc(C(=O)OC)cc([N+](=O)[O-])c1 (stereo unspecified),-10%,0%,-5%,0%,1,/,/,/
SMILES,USP1-UAF1 inh,WRN helicase inh-1,PLK1 PBD inh,USP2a block,PI5P4K alpha inh,WRN helicase inh-2,TO DNA binding,BLM counter
N=C1S/C(=C\c2ccco2)C(=O)N1c1ccc2c(c1)OCO2,-8%,?,-26%,-9%,?,?,-30%,19µM*
Nc1ccc2nc(-c3cccc(-c4nc5ccc(N)cc5[nH]4)c3)[nH]c2c1,-26%,40µM*,-25%,?,-16,?,17µM*,?
CC1=NOC(=O)/C1=C\c1ccc(-c2cccc(Cl)c2)o1,?,13µM*,0.53µM*,2%,?,?,-12%,7.6µM*
C=CCn1c(SCC(=O)c2ccc(O)c(O)c2)nnc1-c1ccc(C)cc1,-31%,?,-2%,3%,-3,19µM*,-5%,?
COC(=O)c1cc(NC(=O)c2ccc3c(c2)NC(=O)c2ccccc2S3)cc(C(=O)OC)c1,-12%,/,/,0%,/,14µM*,206%,1.9µM*
Cc1csc2nc(COC(=O)c3cccc(NC(=O)COc4ccccc4Cl)c3)cc(=O)n12,10%,/,/,/,/,/,/,/
COc1ccc2c(c1)c1c(c(=O)n(-c3cc(Cl)ccc3C)c(=O)n1CC(=O)N1CCCC1)n2C,-23%,/,/,/,/,/,/,/
C=CCN1C(=O)/C(=C/C=C2/N(CC)c3ccc(S(=O)(=O)N(C)C)cc3N2CC)SC1=S,28µM*,5.3µM*,71%,?,-14,9.6µM*,i,9.6µM*
O=C(C1CCCO1)N1CCN(C(=S)Nc2ccc(Br)cc2)CC1 (stereo unspecified),-13%,-2%,-7%,-10%,3,/,/,/
O=C(NC1CCCC1)c1ccc2c(c1)N(Cc1ccc(C(F)(F)F)cc1)C(=O)c1ccccc1S2,-31%,/,/,/,/,/,/,/
Cc1ccc(C)n1-c1sc2c(c1C(=O)O)CCCC2,-12%,?,17µM*,2%,-17,14µM*,0%,15µM*
COc1ccc(-n2c(O)c(/C=N/NS(=O)(=O)c3ccc(C)cc3)c3ccccc3c2=O)cc1OC,?,40µM*,29%,14%,-14,-23%,175%,?
Nc1nnc(CC(=O)N/N=C/c2ccc(-c3cccc(C(=O)O)c3)o2)s1,-16%,?,-7%,-1%,-57*,?,-22%,?
O=C(Cn1c2ccccc2c(=O)c2ccccc21)N/N=C/c1cc([N+](=O)[O-])ccc1N1CCCCCC1,-8%,11µM*,-1%,1%,1,6.1µM*,19%,1.1µM*
CN1/C(=C\C(=O)c2ccco2)C(C)(C)c2ccccc21,?,?,5%,4%,/,-14%,-15%,-1%
Cc1cccc(N2CCN(C(=O)C3CCN(S(=O)(=O)c4cccs4)CC3)CC2)c1C,-15%,/,/,/,/,/,/,/

# Compound activity (PubChem)
